From PubChem BioAssay (EPA / NIEHS)
Values joined by “and” are separate entries in the source; they are usually repeats but may differ in a detail not shown here. Equal values may be shown once. Where a structure was tested more than once in an assay, its records may differ in their call. Active and inactive are the calls of the source. Rule for the calls: active = hit-call score of the fitted dose curve at least 0.9, where 1 is the maximum; inactive = score below 0.9.

What was measured:
[1] = ATG_GLI_CIS: Attagene CIS-FACTORIAL HepG2 Assay for human Zinc Finger Protein GLI1 (AID 2282945); details: HepG2, Attagene cis-factorial reporter mRNA, GLI element; actives raise or lower the signal
Summary of the method: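 Transiently transfected HepG2 cells report endogenous transcription factor activity via cis-element-driven reporter units. After 24 h compound exposure, reporter mRNA was measured by RT-PCR with capillary electrophoresis; bidirectional fitting against DMSO baseline.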

[2] = ATG_GRE_CIS: Attagene CIS-FACTORIAL HepG2 Assay for human Glucocorticoid Response Elements (GRE) (AID 2282947); details: HepG2 GRE cis-reporter, Attagene multiplex mRNA; actives raise or lower the signal
Summary of the method: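 Fluorescence intensity of reporter-specific cDNA fragments, separated by capillary electrophoresis, provides the signal. Constructs carry cis-regulating promoters in transiently transfected HepG2 liver cells; 24 h incubation; fitting is bidirectional against DMSO.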

[3] = ATG_ISRE_CIS: Attagene CIS-FACTORIAL HepG2 Assay for human Interferon Regulatory Factor 1 (IRF1) binding to an Interferon-Stimulated Response Element (ISRE) (AID 2282948); details: HepG2 ISRE cis-reporter (Attagene), mRNA transcription readout; actives raise or lower the signal
Summary of the method: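 Read-out: fluorescent RT-PCR products resolved by capillary electrophoresis, reporting endogenous transcription factor activity via ISRE-driven reporter mRNA in transfected HepG2 cells dosed for 24 h; gain or loss fitted relative to DMSO.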

[4] = ATG_M_32_CIS: Attagene CIS-FACTORIAL HepG2 Assay for M32 Transcription Factor (Internal Marker) (AID 2282949); details: HepG2 Attagene cis-factorial M32 reporter, mRNA; actives raise or lower the signal;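 note: background control marker of the multiplexed CIS panel rather than a real target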
Summary of the method: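 HepG2 transfectants (cis-regulated reporter transcription units) dosed 24 h. Reporter mRNA by RT-PCR plus CE, analysed as gain or loss relative to DMSO.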

[5] = ATG_M_06_CIS: Attagene CIS-FACTORIAL HepG2 Assay for M06 Transcription Factor (Internal Marker) (AID 2282950); details: HepG2 Attagene CIS-FACTORIAL M06 internal marker reporter; actives raise or lower the signal
Summary of the method: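 HepG2 liver cells, 24 h exposure. Reporter transcripts from transfected cis-element constructs quantified by RT-PCR/capillary electrophoresis fluorescence. Bidirectional curve fit against DMSO.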

[6] = target: Hepatocyte nuclear factor 6 (Homo sapiens) (UniProt Q9UBC0); experiment: ATG_HNF6_CIS: Attagene CIS-FACTORIAL HepG2 Assay for human Hepatocyte Nuclear Factor 6 (HNF6) (AID 2282952); details: HepG2 Attagene cis-factorial HNF6 reporter transcription; actives raise or lower the signal
Sequence of Hepatocyte nuclear factor 6 (Homo sapiens) (Q9UBC0 whole entry, looked up): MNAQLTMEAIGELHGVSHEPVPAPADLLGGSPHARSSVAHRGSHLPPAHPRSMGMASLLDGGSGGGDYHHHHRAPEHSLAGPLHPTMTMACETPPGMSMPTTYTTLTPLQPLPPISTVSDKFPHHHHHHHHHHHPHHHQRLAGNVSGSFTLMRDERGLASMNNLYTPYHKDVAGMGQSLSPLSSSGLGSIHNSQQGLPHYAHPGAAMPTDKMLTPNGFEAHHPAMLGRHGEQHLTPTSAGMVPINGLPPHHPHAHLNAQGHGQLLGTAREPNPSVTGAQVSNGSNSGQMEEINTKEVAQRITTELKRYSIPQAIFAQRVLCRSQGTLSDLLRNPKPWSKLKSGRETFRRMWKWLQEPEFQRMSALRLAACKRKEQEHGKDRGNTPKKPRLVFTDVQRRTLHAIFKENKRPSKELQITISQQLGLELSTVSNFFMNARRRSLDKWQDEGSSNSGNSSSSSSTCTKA
Summary of the method: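 Endogenous factor activity read in transiently transfected HepG2 via promoter-regulated reporter transcripts. RNA harvested 24 h post-dosing, reverse-transcribed, PCR-amplified, FAM-labelled, HpaI-digested and resolved by capillary electrophoresis; fitted in both directions against DMSO.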

[7] = target: Heat shock factor protein 1 (Homo sapiens) (UniProt Q00613); experiment: ATG_HSE_CIS: Attagene CIS-FACTORIAL HepG2 Assay for human Heat Shock Transcription Factor 1 (HSE) (AID 2282953); details: HepG2 HSE cis-reporter, Attagene RNA transcription; actives raise or lower the signal
Sequence of Heat shock factor protein 1 (Homo sapiens) (Q00613 whole entry, looked up, the tested form may be a part): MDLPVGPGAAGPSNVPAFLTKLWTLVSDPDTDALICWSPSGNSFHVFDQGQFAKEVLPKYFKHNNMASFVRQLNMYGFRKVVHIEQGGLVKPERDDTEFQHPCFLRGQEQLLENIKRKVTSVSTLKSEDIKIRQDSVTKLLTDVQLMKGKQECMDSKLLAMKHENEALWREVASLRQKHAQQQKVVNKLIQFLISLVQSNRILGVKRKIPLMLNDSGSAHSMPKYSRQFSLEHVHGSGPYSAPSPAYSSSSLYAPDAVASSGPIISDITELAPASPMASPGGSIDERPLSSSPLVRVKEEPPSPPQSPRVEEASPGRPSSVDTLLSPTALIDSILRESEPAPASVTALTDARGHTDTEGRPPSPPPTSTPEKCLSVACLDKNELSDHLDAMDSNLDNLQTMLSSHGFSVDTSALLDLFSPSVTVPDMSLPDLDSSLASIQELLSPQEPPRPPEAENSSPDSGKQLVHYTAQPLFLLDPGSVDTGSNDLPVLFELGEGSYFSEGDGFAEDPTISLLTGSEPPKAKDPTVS
Summary of the method: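 Endogenous transcription factor activity captured via cis-promoter reporter units transfected into HepG2; treatment lasted 24 h. Fluorescence intensity of reporter fragments analysed with bidirectional curve fitting, DMSO baseline.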

[8] = ATG_MRE_CIS: Attagene CIS-FACTORIAL HepG2 Assay for human Metal Responsive Element (MRE) (AID 2282954); details: HepG2 MRE cis-reporter transcription, Attagene multiplex; actives raise or lower the signal
Summary of the method: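 Measured here is mRNA induction from an MRE cis-element reporter in HepG2 after 24 h, quantified by fluorescence of labelled RT-PCR products on capillary electrophoresis; gain- and loss-of-signal fits use DMSO as baseline.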

[9] = ATG_PBREM_CIS: Attagene CIS-FACTORIAL HepG2 Assay for human Phenobarbital-responsive Enhancer Module (PBREM) (AID 2282955); details: HepG2 PBREM cis-reporter, Attagene multiplexed transcription; actives raise or lower the signal
Summary of the method: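 HepG2 cells transiently transfected with multiple cis-regulated reporter units measure endogenous transcription factor activity; 24 h compound exposure. Reporter mRNA quantified by RT-PCR, fluorescent labelling, HpaI digestion and capillary electrophoresis; bidirectional fit versus DMSO.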

[10] = target: Paired box protein Pax-6 (Homo sapiens) (UniProt P26367); experiment: ATG_Pax6_CIS: Attagene CIS-FACTORIAL HepG2 Assay for human Paired Box 6 (PAX6) (AID 2282956); details: HepG2 CIS-FACTORIAL PAX6 reporter transcription, RNA readout; actives raise or lower the signal
Sequence of Paired box protein Pax-6 (Homo sapiens) (P26367 whole entry, looked up): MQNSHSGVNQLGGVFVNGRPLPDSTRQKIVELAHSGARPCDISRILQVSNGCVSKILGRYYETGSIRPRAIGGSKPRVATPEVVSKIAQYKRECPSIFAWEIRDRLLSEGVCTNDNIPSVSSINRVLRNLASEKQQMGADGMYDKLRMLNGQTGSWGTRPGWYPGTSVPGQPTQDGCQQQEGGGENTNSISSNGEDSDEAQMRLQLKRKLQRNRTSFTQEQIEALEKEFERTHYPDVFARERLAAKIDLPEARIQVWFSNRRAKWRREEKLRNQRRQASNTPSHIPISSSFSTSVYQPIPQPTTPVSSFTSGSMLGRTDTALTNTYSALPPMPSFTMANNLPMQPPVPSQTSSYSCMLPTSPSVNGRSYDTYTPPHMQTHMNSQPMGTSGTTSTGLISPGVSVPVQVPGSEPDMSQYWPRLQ
Summary of the method: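 Readout: reporter transcript fluorescence after RT-PCR and capillary electrophoresis. Cells: HepG2, transiently transfected with cis-regulated MRTUs. Exposure 24 h. Gain or loss of signal fitted bidirectionally relative to DMSO.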

[11] = ATG_PXRE_CIS: Attagene CIS-FACTORIAL HepG2 Assay for human Pregnane X Receptor Element (PXRE) (AID 2282957); details: HepG2 Attagene CIS-FACTORIAL PXRE reporter, mRNA; actives raise or lower the signal
Summary of the method: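 Reporter transcripts under endogenous PXR-responsive cis-regulation quantified from total RNA of transfected HepG2 cells 24 h post-dosing, via RT-PCR with fluorescent primer extension and capillary electrophoresis. Gain or loss of signal fitted against DMSO baseline.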

[12] = ATG_PPRE_CIS: Attagene CIS-FACTORIAL HepG2 Assay for human Peroxisome Proliferator-activated Response Element (PPRE) (AID 2282958); details: HepG2 PPRE cis-element reporter, Attagene transcription factor profiling; actives raise or lower the signal
Summary of the method: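 HepG2 cells are transiently transfected with multiplexed cis-promoter reporter units to report endogenous PPAR activity. After 24 h dosing, reporter mRNA is read by RT-PCR and capillary electrophoresis. Fitting is bidirectional against DMSO.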

[13] = ATG_RORE_CIS: Attagene CIS-FACTORIAL HepG2 Assay for human RAR-related Orphan Receptor Element (RORE) (AID 2282959); details: HepG2 Attagene cis-factorial RORE reporter, mRNA; actives raise or lower the signal
Summary of the method: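 HepG2 cells carrying transiently transfected cis-regulated reporter units; RORE-driven reporter mRNA quantified 24 h post-dosing by RT-PCR, 6-FAM primer extension, HpaI digestion and capillary electrophoresis. Bidirectional fit versus DMSO.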

[14] = ATG_Sox_CIS: Attagene CIS-FACTORIAL HepG2 Assay for human SRY-box transcription factor (SOX) (AID 2282960); details: HepG2 Attagene cis-factorial SOX reporter, mRNA; actives raise or lower the signal
Summary of the method: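 HepG2 cells transiently transfected with multiple cis-regulated reporter units, then dosed for 24 h. Reporter mRNA quantified by RT-PCR, fluorescent labelling, HpaI digestion and capillary electrophoresis; bidirectional fit versus DMSO.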

[15] = target: Transcription factor Sp1 (Homo sapiens) (UniProt P08047); experiment: ATG_Sp1_CIS: Attagene CIS-FACTORIAL HepG2 Assay for human Specificity Protein 1 (Sp1) (AID 2282961); details: HepG2 Sp1 cis-reporter transcription, actives raise or lower the signal
Sequence of Transcription factor Sp1 (Homo sapiens) (P08047 whole entry, looked up): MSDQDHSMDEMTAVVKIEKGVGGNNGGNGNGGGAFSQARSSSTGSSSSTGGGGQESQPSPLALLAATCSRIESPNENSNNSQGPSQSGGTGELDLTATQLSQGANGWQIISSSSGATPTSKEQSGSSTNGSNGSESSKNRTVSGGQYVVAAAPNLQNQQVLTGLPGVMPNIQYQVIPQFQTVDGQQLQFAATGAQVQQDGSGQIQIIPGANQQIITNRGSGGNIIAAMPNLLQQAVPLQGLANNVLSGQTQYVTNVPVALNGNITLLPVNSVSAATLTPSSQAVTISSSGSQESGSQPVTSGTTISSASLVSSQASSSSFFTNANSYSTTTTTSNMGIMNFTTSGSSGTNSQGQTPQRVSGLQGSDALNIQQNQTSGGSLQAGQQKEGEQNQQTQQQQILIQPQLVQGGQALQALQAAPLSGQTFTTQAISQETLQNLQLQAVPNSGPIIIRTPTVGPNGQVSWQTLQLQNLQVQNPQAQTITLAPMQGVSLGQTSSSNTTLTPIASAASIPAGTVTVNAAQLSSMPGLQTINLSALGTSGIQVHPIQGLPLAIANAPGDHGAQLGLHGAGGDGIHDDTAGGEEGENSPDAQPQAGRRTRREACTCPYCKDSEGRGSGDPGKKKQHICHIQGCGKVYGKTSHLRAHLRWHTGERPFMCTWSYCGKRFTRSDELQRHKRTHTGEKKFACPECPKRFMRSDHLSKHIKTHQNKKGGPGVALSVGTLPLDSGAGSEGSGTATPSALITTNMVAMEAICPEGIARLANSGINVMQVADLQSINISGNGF
Summary of the method: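 HepG2 cells transiently transfected with multiplexed cis-regulated reporter constructs, chemical exposure 24 h. Reporter mRNA quantified by RT-PCR with capillary electrophoresis; bidirectional fit relative to DMSO.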

[16] = ATG_SREBP_CIS: Attagene CIS-FACTORIAL HepG2 Assay for human Sterol Regulatory Element Binding (SREBP) (AID 2282962); details: HepG2 Attagene cis-factorial SREBP reporter, mRNA; actives raise or lower the signal
Summary of the method: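 Readout: fluorescent reporter-transcript peaks resolved by capillary electrophoresis after RT-PCR. Cells were human HepG2 carrying transfected cis-promoter reporter constructs, dosed for 24 h. Gain or loss of signal was fitted against DMSO controls.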

[17] = target: Signal transducer and activator of transcription 3 (Homo sapiens) (UniProt P40763); experiment: ATG_STAT3_CIS: Attagene CIS-FACTORIAL HepG2 Assay for human Signal Transducer and Activator of Transcription 3 (STAT3) (AID 2282963); details: HepG2, Attagene cis-factorial STAT3 reporter transcription; actives raise or lower the signal
Sequence of Signal transducer and activator of transcription 3 (Homo sapiens) (P40763 whole entry, looked up, the tested form may be a part): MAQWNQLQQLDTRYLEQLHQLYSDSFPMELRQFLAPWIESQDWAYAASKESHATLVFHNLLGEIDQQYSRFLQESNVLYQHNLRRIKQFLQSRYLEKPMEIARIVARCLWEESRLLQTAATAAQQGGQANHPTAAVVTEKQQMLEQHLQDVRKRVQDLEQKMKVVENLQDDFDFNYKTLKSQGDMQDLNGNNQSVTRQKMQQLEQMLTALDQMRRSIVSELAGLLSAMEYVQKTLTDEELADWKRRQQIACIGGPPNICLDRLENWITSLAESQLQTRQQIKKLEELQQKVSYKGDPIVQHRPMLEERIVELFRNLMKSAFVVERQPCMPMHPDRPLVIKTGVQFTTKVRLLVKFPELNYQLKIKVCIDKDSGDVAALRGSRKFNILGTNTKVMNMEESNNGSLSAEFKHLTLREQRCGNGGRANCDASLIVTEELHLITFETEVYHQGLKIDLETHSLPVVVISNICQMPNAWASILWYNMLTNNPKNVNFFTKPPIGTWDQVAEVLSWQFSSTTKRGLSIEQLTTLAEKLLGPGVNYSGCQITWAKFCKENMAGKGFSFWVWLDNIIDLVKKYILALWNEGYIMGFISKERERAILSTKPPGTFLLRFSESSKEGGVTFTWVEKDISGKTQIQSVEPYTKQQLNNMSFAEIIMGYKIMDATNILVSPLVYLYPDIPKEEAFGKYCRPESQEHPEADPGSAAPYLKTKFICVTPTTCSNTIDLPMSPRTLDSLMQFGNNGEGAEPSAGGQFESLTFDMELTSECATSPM
Summary of the method: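 Fluorescence intensity of 6-FAM-labelled reporter fragments, separated by capillary electrophoresis after RT-PCR, gave the signal. Cells were HepG2 transfected with cis-element reporter units and treated 24 h; fitting was bidirectional relative to DMSO.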

[18] = ATG_TA_CIS: Attagene CIS-FACTORIAL HepG2 Assay for human TA Basal Promoter (AID 2282964); details: HepG2 Attagene CIS-factorial TA basal promoter reporter; actives raise or lower the signal
Summary of the method: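 Fluorescence from labelled RT-PCR reporter fragments, separated by capillary electrophoresis, gives the signal. Cells: HepG2 transiently carrying multiple reporter units, 24 h chemical dosing. Gain or loss relative to DMSO.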

[19] = target: Hypoxia-inducible factor 1-alpha (Homo sapiens) (UniProt Q16665); experiment: ATG_HIF1a_CIS: Attagene CIS-FACTORIAL HepG2 Assay for human Hypoxia Inducible Factor 1 (HIF1A) (AID 2282951); details: HepG2 Attagene cis-factorial HIF1a reporter transcription; actives raise or lower the signal
Sequence of Hypoxia-inducible factor 1-alpha (Homo sapiens) (Q16665 whole entry, looked up): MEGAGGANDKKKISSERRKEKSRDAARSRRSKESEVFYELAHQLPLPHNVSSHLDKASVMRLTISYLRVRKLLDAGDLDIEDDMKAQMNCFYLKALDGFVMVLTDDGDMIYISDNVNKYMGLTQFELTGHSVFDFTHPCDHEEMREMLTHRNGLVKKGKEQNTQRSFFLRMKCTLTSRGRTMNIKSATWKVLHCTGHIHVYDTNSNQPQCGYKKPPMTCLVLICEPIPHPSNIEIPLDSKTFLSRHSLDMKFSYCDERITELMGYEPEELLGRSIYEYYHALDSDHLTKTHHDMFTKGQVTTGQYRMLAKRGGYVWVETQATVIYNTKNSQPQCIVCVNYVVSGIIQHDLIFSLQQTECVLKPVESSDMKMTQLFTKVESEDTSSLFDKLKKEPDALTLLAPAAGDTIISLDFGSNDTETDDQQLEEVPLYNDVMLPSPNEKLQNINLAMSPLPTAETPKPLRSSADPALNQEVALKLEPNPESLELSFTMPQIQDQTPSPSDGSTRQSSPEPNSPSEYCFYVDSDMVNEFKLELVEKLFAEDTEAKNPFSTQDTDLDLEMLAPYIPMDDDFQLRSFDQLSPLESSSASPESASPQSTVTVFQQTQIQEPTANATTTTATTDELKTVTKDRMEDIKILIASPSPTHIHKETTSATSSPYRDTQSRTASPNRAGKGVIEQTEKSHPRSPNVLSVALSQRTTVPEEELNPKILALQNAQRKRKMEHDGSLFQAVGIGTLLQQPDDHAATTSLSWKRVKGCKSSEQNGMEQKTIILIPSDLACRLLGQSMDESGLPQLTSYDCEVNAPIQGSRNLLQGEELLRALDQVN
Summary of the method: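 HepG2 cells transiently transfected with multiple cis-regulated reporter transcription units measure endogenous transcription factor activity. After 24 h exposure, reporter mRNA is quantified by RT-PCR with 6-FAM labelling, HpaI digestion and capillary electrophoresis. Bidirectional fitting against DMSO.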

Measured: AC50

CN(C)CCC=C1c2ccccc2CCc2ccccc21
inactive: [1] | [2] | [4] | [5] | [6] | [7] | [9] | [10] | [12] | [13] | [14] | [16] | [17] | [18]
active: [3] 21.5 µM | [8] 43.2 µM | [11] 13.2 µM | [15] 45.3 µM

CCO[Si](CCC#N)(OCC)OCC
inactive: [1] | [2] | [3] | [4] | [5] | [19] | [6] | [7] | [8] | [11] | [13] | [14] | [15] | [16] | [17] | [18]

CC(O)CN (configuration not stated)
inactive: [1] | [2] | [3] | [4] | [5] | [19] | [6] | [8] | [10] | [11] | [13] | [14] | [15] | [16] | [17] | [18]

CCCCC(CC)COCCO (configuration not stated)
inactive: [1] | [2] | [3] | [4] | [5] | [6] | [7] | [8] | [9] | [10] | [11] | [12] | [13] | [14] | [15] | [16] | [17] | [18]

CC/C(=C(\c1ccccc1)c1ccc(OCCN(C)C)cc1)c1ccccc1
inactive: [1] | [2] | [3] | [4] | [5] | [19] | [6] | [7] | [8] | [10] | [12] | [13] | [14] | [15] | [16] | [17]
active: [16] 5.24 µM and 3.71 µM

CCCCC1CCCCC(=O)O1 (configuration not stated)
active: [12] 44.3 µM
inactive: [1] | [2] | [3] | [4] | [5] | [19] | [6] | [8] | [9] | [10] | [11] | [13] | [14] | [15] | [16] | [17] | [18]

Cc1cccc(O)c1
inactive: [1] | [2] | [3] | [4] | [5] | [19] | [7] | [8] | [9] | [10] | [11] | [12] | [13] | [14] | [15] | [16] | [17] | [18]

CC1COC(=O)O1 (configuration not stated)
active: [11] 40.3 µM
inactive: [1] | [2] | [3] | [4] | [5] | [6] | [7] | [8] | [9] | [10] | [12] | [13] | [14] | [15] | [16] | [17] | [18]

CC(=O)CCC(=O)O
active: [11] 63.8 µM
inactive: [1] | [2] | [3] | [4] | [5] | [19] | [6] | [8] | [9] | [10] | [13] | [15] | [16] | [17]

CC(C)COC(=O)c1ccccc1
inactive: [1] | [2] | [3] | [4] | [5] | [19] | [6] | [8] | [9] | [10] | [11] | [12] | [13] | [14] | [15] | [16] | [17] | [18]

O=C(O)CS
inactive: [1] | [2] | [3] | [4] | [5] | [19] | [7] | [8] | [10] | [11] | [12] | [13] | [14] | [15] | [16] | [17]

O=Cc1ccccc1O
active: [11] 100 µM | [13] 76.3 µM
inactive: [1] | [2] | [3] | [4] | [5] | [19] | [6] | [8] | [9] | [10] | [12] | [14] | [15] | [16] | [17] | [18]

O=C(OCc1ccccc1)c1ccccc1O
active: [11] 77.9 µM | [16] 128 µM
inactive: [1] | [2] | [3] | [4] | [5] | [19] | [6] | [7] | [8] | [10] | [13] | [15] | [17] | [18]

CCCCCCC(C)O (configuration not stated)
inactive: [1] | [2] | [3] | [4] | [5] | [19] | [6] | [7] | [8] | [11] | [12] | [15] | [16] | [17] | [18]

Nc1ccc(N)c([N+](=O)[O-])c1
inactive: [1] | [2] | [3] | [4] | [19] | [7] | [8] | [9] | [10] | [11] | [14] | [15] | [16] | [17]
active: [7] 25.9 µM
